# Sampled rows, rich in hits. Any-hit rate of the full collection: about 1.5%.
# GALR2 agonist = GALR2 receptor agonists, primary screen, cell-based | activation, % (concentration not given with the values) | GALR2-expressing cells, agonist activation read-out | Galanin receptor type 2 (Homo sapiens), O43603 | 0.48% of 140,000 active; in the data active = activation above about 5%, passing the limit was not always enough;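 also: 0% = vehicle buffer wells and 100% = reference agonist at full effect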
# Target sequence (O43603 whole entry, looked up): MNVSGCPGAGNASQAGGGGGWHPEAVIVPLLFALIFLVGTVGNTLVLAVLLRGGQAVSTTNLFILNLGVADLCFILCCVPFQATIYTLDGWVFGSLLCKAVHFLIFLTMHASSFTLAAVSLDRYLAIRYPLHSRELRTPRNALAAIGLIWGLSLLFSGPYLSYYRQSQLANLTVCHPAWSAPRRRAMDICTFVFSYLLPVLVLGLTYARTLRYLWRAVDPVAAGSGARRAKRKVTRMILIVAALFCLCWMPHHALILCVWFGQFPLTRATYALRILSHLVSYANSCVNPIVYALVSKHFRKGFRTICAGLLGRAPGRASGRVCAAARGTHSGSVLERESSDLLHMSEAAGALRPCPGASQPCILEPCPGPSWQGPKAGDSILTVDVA
# Mac1 fbg enh = enhancers of CD11b/CD18 adhesion to fibrinogen, primary screen, K562 cells, luminescence; ATPlite luminescence; activation, % at 10 µM; 0.07% of 93,000 active; AID 1499, 2009;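 active = 10 µM primary screen giving 50% or more activity, confirmed by 40% or more on retest at that dose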
# GALR2 antag = GALR2 antagonists in receptor-expressing cells, primary screen | Galanin receptor type 2 (Homo sapiens), O43603 | antagonist mode | inhibition, % at 4 µM | 0.39% of 140,000 active | AID 828, 2007; in the data active = inhibition above about 27%;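 also: cells stimulated with galanin 1-16 at roughly its EC80; 0% = agonist challenge control and 100% = basal control without agonist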
# Mac1 fbg inh = inhibitors of CD11b/CD18 adhesion to fibrinogen, primary screen, K562 cells, luminescence; ATPlite luminescence; Mn2+ added to activate the integrin; 0.54% of 93,000 active; Integrin beta-2 (Homo sapiens) + Integrin alpha-M (Homo sapiens), P05107+P11215; AID 1497, 2009; inhibition, % at 10 µM;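 active = primary inhibition of 50% or more at 10 µM, then 40% or more on retest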
# S1P2 antag = human S1P2 receptor antagonists, primary screen, cell-based. Sphingosine 1-phosphate receptor 2 (Homo sapiens), O95136. cell-based S1P2 antagonist assay, inhibition at 5 uM. inhibition, % at 5 µM. 0.21% of 97,000 active. AID 736, 2007; in the data active = inhibition above about 45%;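 also: CRE beta-lactamase reporter cells expressing human S1P2 stimulated with S1P; 0% = agonist at EC80 alone and 100% = agonist plus reference antagonist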
# S1P2 agonist = S1P2 receptor agonists, primary screen, cell-based | 0.46% of 97,000 active | activation, % at 4.5 µM | S1P2-expressing cell line, agonist reporter read-out | AID 729, 2007; in the data active = activation above about 16%;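 also: 0% = vehicle low control and 100% = maximal reference agonist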
# GALR2 agon conf = GALR2 agonists, retest of hits, confirmation, cell-based; shares compounds with GALR2 agonist; GALR2-expressing cells, agonist activation; activation, % at 5.6 µM; 10% of 460 active; in the data active = activation above about 8.4%;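 also: 0% = buffer-only vehicle wells and 100% = full reference agonist response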
# BLA act counter = activators of NFAT-driven beta-lactamase reporter, confirmation, counter-screen for GALR2 agonist project, CHO NFAT-bla cells, FRET readout | AID 865, 2007 | beta-lactamase FRET activation | activation, % at 5.6 µM | 10% of 460 active | shares compounds with GALR2 agonist;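 active = activation above the screen-wide mean activation plus 3 SD, cut at about 8% in these data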;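 also: 0% = DMSO with PBS wells and 100% = thapsigargin positive control wells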
# An asterisk follows results filed as active; . = no result given.
SMILES,GALR2 agonist,Mac1 fbg enh,GALR2 antag,Mac1 fbg inh,S1P2 antag,S1P2 agonist,GALR2 agon conf,BLA act counter
O=C(NNC(=O)c1ccc([N+](=O)[O-])cc1Cl)c1ccncc1,0,.,-2,.,.,.,.,.
Cc1cc(=O)[nH]c(-n2nc(C)c(Oc3ccccc3O)c2C)n1,32*,4,-31,-20,20,-1,27*,60*
CC(C)NC(=O)c1ccccc1NC(=O)/C=C/c1cccc([N+](=O)[O-])c1,25*,.,3,.,.,.,11*,22*
Cc1cc(C(=O)CN2C(=O)c3cccc(N)c3C2=O)c(C)n1Cc1cccs1,8,0,21,17,0,9,1,2
Cc1ccccc1C(=O)Nc1nncs1,26*,-1,-3,-11,-13,-5,-1,-3
O=C1C2C3C=CC(C3)C2C(=O)N1/N=C/c1ccc(-c2ccccc2[N+](=O)[O-])o1 (stereo unspecified),-2,.,7,.,.,.,.,.
Cn1c(SCC(=O)c2ccc3c(c2)OCCO3)nnc1C1CC1,-1,.,5,.,-11,-1,.,.
CC(=O)c1ccc(OCCCC(=O)NC2CCCc3ccccc32)cc1 (stereo unspecified),-1,.,8,.,.,.,.,.
Cn1nc(OC(=O)Nc2ccc(F)cc2)cc1C(F)(F)F,62*,-3,-2,5,-2,-7,-1,-3
CCC1CCCCN1CCNC(=O)CCS(=O)(=O)c1ccc(Br)cc1 (stereo unspecified),-3,.,6,.,-5,1,.,.
Cc1ccc(/C=N/NC(=O)c2ccc(C(=O)N/N=C/c3ccc(C)s3)o2)s1,30*,.,6,.,14,-7,2,14*
Cc1cccc(CC(Cc2nc3ccccc3[nH]2)c2nc3ccccc3[nH]2)c1 (stereo unspecified),9,0,-11,-2,-3,-7,15*,29*
CC(C)Cn1c(N)c(C(=O)NCC2CCCO2)c2nc3ccccc3nc21 (stereo unspecified),12*,-3,0,13,-31,14,2,3
O=S(=O)(Nc1c(S(=O)(=O)c2ccccc2)c2nc3ccccc3nc2n1C1CCCCC1)c1ccccc1,-3,.,-10,.,.,.,.,.
N#Cc1c(N)c(C#N)c(-c2ccc3c(c2)OCO3)c2c1CCCC2,.,2,.,-4,.,.,.,.
Cc1cc(C)c2c(N)c(C(=O)NCC3CCCCC3)sc2n1,28*,-4,3,10,-21,-4,0,0
O=C(CN1CCCCC1)Nc1cc(Cl)ccc1Cl,180*,6,1,-26,-25,-7,-1,0
CC(C)CCOC(=O)C1C(c2ccccc2)C(C(=O)O)C1c1ccccc1 (stereo unspecified),10,-4,-9,-2,-4,-5,0,0
CCCOc1ccc(C2NC(=S)NC(C)=C2C(=O)c2ccccc2)cc1OC (stereo unspecified),-1,4,3,12,.,.,.,.
N#Cc1c(N)n(CCc2ccc(F)cc2)c2nc3ccccc3nc12,15*,-3,-19,-8,-30,16,4,9.4*
CC1=CC2=NC(=O)/C(=C\c3cc(C)n(-c4ccc(F)cc4)c3C)C(=N)N2O1,12*,.,-11,.,.,.,8,11*
O=S(=O)(NCc1ccco1)c1ccc(Cl)nc1,-2,.,4,.,.,.,.,.
CCOC(=S)SCC(=O)Nc1nc(-c2ccc(Br)cc2)cs1,16*,.,8,.,.,.,5,-4
CCc1ccc(C2=NN(S(C)(=O)=O)C(c3cccs3)C2)cc1 (stereo unspecified),0,1,-2,15,-3,-2,.,.
COC(=O)c1c2c(nc3ccccc13)CCC2,-2,11,4,-6,-6,-3,.,.
COc1cc(/C=N/NC(=O)c2ccc(COc3cc(C)ccc3C(C)C)cc2)cc(OC)c1O,8.4*,.,0,.,.,.,8,-1
